# The supplement of paper PMC12632987
# In all, about 4,500 sequences were measured (“median log2 fold change of GCK-ALFA target abundance (FLAG IP / Myc IP barcode read proportion)”: median about 0.078, lowest 2% from about -0.6 on). Only a selection was taken, and the lowest values are over-represented in it overall.
# B1: GBRAP_160_4751 (protein)
# chain: SEALKKLKEEVKKIFEEGIEMLKEVPAEEAPTVLRGVMGEVLMEVFSSEAASDELEEEVGEVVDKAEAEAAANANAPVEYHIELLEKAKKEILEIIEKEI
# B2: GBRAP_52_6275 (protein)
# chain: MEEEAERLAEEFIRVALEGSEEEIREFARRLVEEKSEELIARVLEIVVEKAEELNAEEIEKLLEAVLILEGELEEAGRDPLPAQDAAARLAKLHEEKLKE
# B3: GBRAP_78_6606 (protein)
# chain: EVEELLEEAIELLSKAAKLLKELPPEVRDELMDLLVEAMSLLLESIEEGPNLKLLEEALKHVEEAIELLKKEKTPEAEKIIKLLEEAKEKIEKAIKLLKK
# B4: GBRAP_184_5238 (protein)
# chain: KVLEVTVEAADAEELRAKLEAVFAEAEAAGARVRLDVLVEELTPEKVDVLTEEIARMAAAGLLDLVEVTSSTPIAEEHIDRLVAAADAAGVRLVIAEPDE
# B5: GBRAP_57_6464 (protein)
# chain: MSPLEKALEHFEKAIKLIEEGASLEEILEEVEKGLEELDHTLLLDILLLLDPSARSDLSREELRERLLELVRRYLEEKGREEALKALKLMAGQVEMALTE
# B6: GBRAP_125_3136 (protein)
# chain: KRAALLALAEALARAMGFSEEEIAEIRRLAEAHDPAQTIVAIFLAAGAEEAAELAAEVLDKLSEEEIAALRALAEAARDLPLEEAVARLLAALKEAKAKL
# B7: GBRAP_52_6252 (protein)
# chain: MRARLRADAREILELVKEGREEEARRLAREIAETYNEEELRLFIDEFAALAAEAPKEDIDDVWRAAEILAEALEEAGWEEVLVDDALARTAAALVKVEAK
# B8: GBRAP_184_5187 (protein)
# chain: MVVEEELEIEDVAEARAKIAAIGERIAGKKAKLRVIVKAKKITVEIARTIMEGLGAIKAAGNATDITVELVGEMSEEVIDTAVELAKKAGIRVVIAMSEE
# B9: GBRAP_11_2656 (protein)
# chain: KKEAYKKAAELAEEAAKALQKLIEEGVDDEELIEKLRKLIEELKKLAEEELDEADKKEVEVVVELFEEFLADEENRLQLAEELLAGLRVLAGNFQLKADE
# B10: GBRAP_84_7005 (protein)
# chain: SREEEIVEITAEILEKASIETKALLLTYLILKNANKAATLALNDLLEEDPEAAVEALDRATEAYEEGKEEEVEKELLEKAKEEGEELAELVERLLELLKE
# B11: GBRAP_84_7006 (protein)
# chain: EREEEIVKLTKEILEKGSIELKALLLTYLILKNENKAATLALNDLLKEDPEAAVEALDRATEAYEEGKEEEVEKELKEKAKKEGKEVAELVEKLIKLLEE
# B12: GBRAP_84_7007 (protein)
# chain: SREQEILEITNKILEKGSIELKKKLLTYLILKNENKAATLALNYLLEEDPEAAVEALDEATEAYEEGKEEEVRKELLELAKKEGEEVYALVEELLELIDE
# B13: GBRAP_166_4935 (protein)
# chain: SLEKIYEETKKKVIELAKKALTADEEERIDLAIEIEELLKEAKEKGLTPEQLKEILLEALKELEEDPEVAEFLLRMILAASEMDEELQDVILEALEEFKK
# B14: GBRAP_128_3437 (protein)
# chain: AQEELLQEALELLDEIVESDVETAAELAKQLAELLGQLDEESRDEVVEYFEEKAKELTEEKLEAVADALREQVPQLDADTANAVNEMIVILGEQILELEE
# B15: GBRAP_160_4322 (protein)
# chain: KEELEELEKRIKEIAEEAKKMIKGQSAEEKITIVKVALGDIILEVESNPAVSDELEDKVAEIADAAEAYLDAHPDLSEEEVIALLEEAVKKILELIKEEK
# B16: GBRAP_137_3640 (protein)
# chain: MKVTIRVERHEDLVEITITVDDPEKAEEVAELITDLAVAHGALAISVEIKEDGTLEAVIWVPVERAEALIAAIVDALQSKFGATVTVEDLDTGEVRTYTP
# B17: GBRAP_184_5202 (protein)
# chain: AIVERTIEFENEEELKEKLKELLEELKGFKGTVYIHVEAPEITEEMAKLLIEFVKEIKENGYATEIIVDIEGEVSEEVRDLLLDEFAKIGAKVVIALSEE
# B18: GBRAP_11_2682 (protein)
# chain: RKEALERAAELAERAAELAERLLEEGVDNEELLEELRRALEELRRLVKEHLDEAHRTLVEIAEEELEEALADPENAAAHIERLLAAARVLRYNLEEELEE
# B19: GBRAP_125_3139 (protein)
# chain: MKAELLALAEALARALGYSEEEIAELRRLGEAHDPAQTIIAILLAEGFEELAELAREVLPKLTPEEIAELRALAESLRDKSREELRAALLAKLKELKAKQ
# B20: GBRAP_128_3300 (protein)
# chain: MDPALRAEVEALVETIRTGDPAARRAAAEALAALMGSVNDEDAEAIADIIEAAIPELSAEALEILADVLDAARPQLTPEKAALAADVASAALLAAEELAE
# B21: GBRAP_52_6059 (protein)
# chain: MEERIEELARRIAEAIAAGDLERALELLRRAIKELSVEEIRRMLELAAERVAKLGEEAHERFVELLEEAEELMKEAGISEEEAELIVGDAEAALARAVAA
# B22: GBRAP_52_6151 (protein)
# chain: AAARAAAYAREFVAAVRAGDEEKARAIMKEIAATLDDEEIALFLREVARLVAGLSPEDRERVVEAVLEFEDIAVAAGHDEDILSYETARVAGAAYEALQR
# B23: GBRAP_52_6153 (protein)
# chain: ARERAREYAEAFVAAVKAGDEERARAIMEEIAATLNDEEIELFLEEVARLVEGLTPEERERVVEAVLEFEDIAVAAGHDEELLSYHTARVAGAAYDALQK
# B24: GBRAP_52_6154 (protein)
# chain: MEERAREYAERFVAAVKAGDEEEARAIMEEIAATLDDEEIALFLEHVAELVAGLSPEDRERVVEAVLEFEDIAEAAGHDPELLSYHTARVAGAAYAALQA
# B25: GBRAP_64_6479 (protein)
# chain: NEEIEELLEELLEAARRLLALFERENPELAPEAQEIVDLLEEAKTASLEERLDLVLEVTDRLHALLRDPRVTPEQRDALLEALDLAMALAALLAEEVEKE
# B26: GBRAP_80_6848 (protein)
# chain: AEERLAAALAALEALLPEVAEEARELVALARELGVPDEEIAAFLEALNELAKLDPELAAELIREALEDMKELKEEGDSENALAVVRGYTGDALMAAEELE
# B27: GBRAP_80_6856 (protein)
# chain: AAAALAAALAALKALLPEVAEDAKEIVEIARELGVPDADIADLMEALAELAKVDPELAAELIKELLEELKEEKERGDAERALAVVRGYAGEALMLAEELE
# B28: GBRAP_80_6846 (protein)
# chain: AAARLAAELAALKALLPEVAEDAKEAVALARELGVPDADIADYLAALNELAKLDPELAAALLKELLADLREEKAEGDSENALAVVRGYTGEALMEAEELE
# B29: GBRAP_166_4906 (protein)
# chain: MKEEKIEELIERAEELIEELKEADEEEALELLIEIGEVLRELKELGASEEEILELVRRTLEAVKERGLSVRVAAGIIAEVADFDEEMREKLDEIAREVEA
# Target: GABARAP, O95166
# Test: median log2 fold change of GCK-ALFA target abundance (FLAG IP / Myc IP barcode read proportion) (log2 ratio); each designed protein is fused to an ALFA-tag nanobody in HEK293 cells to bring the named protein to FLAG-tagged glucokinase (GCK); Myc marks an untargeted standard; higher = target protein stabilised (more abundant)
# Settings: target protein: 3xFLAG-MCP-GCK-ALFA reporter; HEK293 landing pad (RPLP)
# Method in brief: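 Binders fused to an ALFA nanobody were recombined as a library into HEK293 landing-pad cells, which were induced with 2 μg mL^−1 doxycycline and then transfected to express a FLAG-tagged target and a Myc-tagged standard. After 48 h, circular RNA barcodes recovered by anti-FLAG and anti-Myc immunoprecipitation of lysates were reverse transcribed, amplified and sequenced. Each binder's target abundance is the median log2 ratio of FLAG to Myc barcode read proportions, from barcodes present at ≥10^−7 in both replicates, binders carrying ≥3 barcodes per replicate, a 10^−6 pseudocount and pooled replicates.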
# Chain of GABARAP, O95166 (O95166 whole entry, the tested form may be a part): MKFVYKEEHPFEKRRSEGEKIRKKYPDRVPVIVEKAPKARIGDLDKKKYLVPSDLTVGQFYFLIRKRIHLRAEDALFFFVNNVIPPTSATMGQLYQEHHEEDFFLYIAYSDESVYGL
row,Binder,median log2 fold change
1,B1,-0.117
2,B2,0.0823
3,B3,-0.743
4,B4,0.168
5,B5,0.249
6,B6,-0.351
7,B7,-0.272
8,B8,0.57
9,B9,0.336
10,B10,-0.259
11,B11,-0.666
12,B12,-0.316
13,B13,0.184
14,B14,-0.0498
15,B15,0.161
16,B16,-0.0441
17,B17,-0.159
18,B18,-0.882
19,B19,0.207
20,B20,-0.00271
21,B21,0.0176
22,B22,0.0301
23,B23,-0.742
24,B24,0.0811
25,B25,-0.254
26,B26,-0.203
27,B27,-0.242
28,B28,-0.698
29,B29,-0.128
